3T3 cytotox: Cytotoxic Profiling in NIH 3T3 Cell Line of Diverse Libraries Using Quantitative High-Throughput Screening | NIH 3T3 viability, CellTiter-Glo ATP luminescence, 48-72 h | Potency, µM (top dose mostly 96.7 µM), most hits filed as inhibitors | 94,000 tested, 4.3% active | AID 1345082, 2018; further: nearly all actives have a fitted effect of over 55% in size
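Viability of NIH 3T3 cells after 48 or 72 hr compound treatment at 37 °C was assessed by CellTiter-Glo, with luminescence imaged following a 10 min room-temperature step.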
HEK cytotox: Cytotoxic Profiling in HEK 293 Cell Line of Diverse Libraries Using Quantitative High-Throughput Screening. HEK 293 viability, ATP luminescence (CellTiter-Glo), 48-72 h. Potency, µM (top dose mostly 115 µM), usual class: inhibitors. 94,000 tested, 6.6% active; further: nearly all actives have a fitted effect of over 60% in size
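250 HEK 293 cells/well; compound by pintool; incubated 48 or 72 hr at 37 degree Celsius; CellTiter-Glo added, 10 min RT, luminescence imaged.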
hNpr1 antagonist: Natriuretic polypeptide receptor (hNpr1) antagonism - Primary qHTS | HEK293 hNpr1 GloSensor cGMP, ANP-stimulated luminescence | Potency, µM (series often up to 46.3 µM), hits mostly inhibitors | 76,000 tested, 1.6% active | AID 1347048, 2019; calls by dose curve; further: nearly all actives have a fitted effect of over 60% in size
Target sequence (P16066 whole entry, looked up): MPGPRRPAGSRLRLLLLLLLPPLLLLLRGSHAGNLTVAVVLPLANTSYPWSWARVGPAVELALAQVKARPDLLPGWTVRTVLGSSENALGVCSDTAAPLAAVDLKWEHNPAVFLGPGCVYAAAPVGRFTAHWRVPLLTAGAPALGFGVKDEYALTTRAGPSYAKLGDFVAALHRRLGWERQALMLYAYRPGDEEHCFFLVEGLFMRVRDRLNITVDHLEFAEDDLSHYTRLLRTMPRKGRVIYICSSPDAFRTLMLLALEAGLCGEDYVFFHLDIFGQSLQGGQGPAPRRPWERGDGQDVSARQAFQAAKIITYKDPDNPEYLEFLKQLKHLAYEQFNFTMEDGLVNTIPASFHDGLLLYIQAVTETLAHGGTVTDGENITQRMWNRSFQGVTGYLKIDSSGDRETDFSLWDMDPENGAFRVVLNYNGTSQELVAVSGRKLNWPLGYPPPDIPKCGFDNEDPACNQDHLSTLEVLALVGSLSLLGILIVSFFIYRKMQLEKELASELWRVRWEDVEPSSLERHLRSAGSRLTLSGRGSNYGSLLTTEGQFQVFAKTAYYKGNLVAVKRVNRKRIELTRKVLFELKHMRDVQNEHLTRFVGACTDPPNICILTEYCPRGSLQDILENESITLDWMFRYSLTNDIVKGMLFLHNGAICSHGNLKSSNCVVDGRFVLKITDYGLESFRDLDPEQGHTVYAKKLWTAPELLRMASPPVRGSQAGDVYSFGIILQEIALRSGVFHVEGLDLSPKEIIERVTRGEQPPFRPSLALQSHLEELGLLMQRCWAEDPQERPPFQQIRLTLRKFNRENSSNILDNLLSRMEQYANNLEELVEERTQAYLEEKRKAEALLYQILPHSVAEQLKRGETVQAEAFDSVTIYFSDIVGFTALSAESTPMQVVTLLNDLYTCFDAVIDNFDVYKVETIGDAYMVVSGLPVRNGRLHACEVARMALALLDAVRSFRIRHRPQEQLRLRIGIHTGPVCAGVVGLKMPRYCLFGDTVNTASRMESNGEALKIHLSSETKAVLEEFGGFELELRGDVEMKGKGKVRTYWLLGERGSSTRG
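Compound pre-incubated 30 min at room temperature on GloSensor-loaded HEK293 cells stably carrying hNpr1 and the pGS-40F cGMP biosensor. Stimulation uses hNppA at 0.1 nM final; luminescence is taken at baseline and 20 min post-agonist.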
HEK293 viab: GF-AFC viability counterscreen for inhibitors of alpha-synuclein gene (SNCA) expression. HEK-293-SNCA-luc viability, GF-AFC fluorescence, 24 h. Potency, µM (titrated, usually from 57.1 µM), hits mostly cytotoxic. 150,000 tested, 0.12% active; further: nearly all actives have a fitted effect of over 30% in size
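Cytotoxicity counterscreen: after 24 h compound treatment of genome-edited SNCA-luciferase HEK-293 cells, live-cell protease substrate GF-AFC read by fluorescence after 30 min; activity scaled between DMSO (0%) and medium-only (-100%), curves Hill-fitted.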
SNCA expr inhib: Primary qHTS assay for inhibitors of alpha-synuclein gene (SNCA) expression. Potency, µM (top dose mostly 57.2 µM), hits mostly inhibitors. 140,000 tested, 0.17% active. HEK-293 SNCA-luciferase knock-in, luminescence, 24 h. AID 1671194, 2021; further: nearly all actives have a fitted effect of over 45% in size
Luciferase inh: Firefly luciferase inhibition profiling of diverse chemical library using quantitative high-throughput screening; Luciferin 4-monooxygenase (Photinus pyralis), P08659; purified P. pyralis luciferase, luminescence, biochemical; Potency, µM (highest dose often 115 µM), hits mostly inhibitors; 76,000 tested, 2.5% active; further: nearly all actives have a fitted effect of over 65% in size
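FLuc 10nM, D-luciferin 10uM, ATP 10uM, Mg acetate 10mM, Tris acetate pH 7.5, Tween/BSA; cpd qHTS; enzyme added last; CCD luminescence.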
Of the large screens only hits and unclear results are named; the others gave an inactive call; ! = a repeat was not active. Compounds with a hit are over-represented: about 7.4% of the library has one in this group of screens. Unless noted, the call rests on the fitted dose curve; in most records, active means well fitted curve in the direction sought with a large enough effect; inconclusive means small, poorly fitted or top-dose-only effect, or another doubt; inactive means no such curve, though single readings can be large; an effect the other way counts as inactive or inconclusive.

O=C(NCc1ccc(F)cc1)C1CCCN(c2nccc(Nc3ccccc3F)n2)C1 (stereo not given)	3T3 cytotox 28.2µM, HEK cytotox inconclusive (no result: hNpr1 antagonist, Luciferase inh)
O=C(NCCc1ccco1)C1CC(=O)N(c2n[nH]c3ccccc23)C1 (stereo not given)	none
O=C(NC1CCN(c2cc(-c3ccc(F)cc3)[nH]n2)CC1)c1ccc(OC(F)(F)F)cc1	3T3 cytotox 28µM, HEK cytotox 20µM
O=C(Nc1ccccc1)N1CCC2(CC1)C(=O)NCN2Cc1ccc(Cl)cc1	none
COc1ccc(CC(=O)N2CCC(c3n[nH]c(=O)n3-c3ccccc3)CC2)cc1Cl	3T3 cytotox inconclusive
Cc1ccc(-c2c(C(=O)NCc3cccs3)nc3sccn23)cc1	HEK cytotox inconclusive (no result: hNpr1 antagonist, Luciferase inh)
CCS[C@H]1CCN2C(=O)c3cc(-c4ccccc4F)ccc3NC(=O)[C@H]12	3T3 cytotox inconclusive, HEK cytotox 89µM
CC1=C[C@@H](CN2CCC(C(N)=O)CC2)[C@H](C(C)C)C[C@H]1Cc1nnc(-c2ccccc2F)o1	3T3 cytotox inconclusive, HEK cytotox inconclusive, HEK293 viab inconclusive
CCC1Oc2ccc(NS(=O)(=O)c3ccc(C)c(F)c3)cc2CN(Cc2ccc(OC)cc2)C1=O (stereo not given)	3T3 cytotox 25.1µM, HEK cytotox inconclusive
O=C(CCC(=O)n1ncc2c(Cl)cccc21)N1CCC(Cc2nc(C3CCOCC3)no2)CC1	HEK cytotox inconclusive, hNpr1 antagonist 13µM
CC1CCC(NC(=O)C2CCN(C(=O)c3ncn4c3COC(c3ccc(Cl)cc3)C4)CC2)CC1 (stereo not given)	none
COc1cccc(CN2CCCCCNC(=O)CC2c2ccccc2)c1OC (stereo not given)	3T3 cytotox inconclusive, HEK cytotox inconclusive
CC[C@H]1CN(S(=O)(=O)c2ccc(OC)cc2)CC[C@H]1CC(=O)N(CC)C(=O)NCCCN(C)C	none
CC1=C[C@@H](CN(C)CCc2ccccn2)[C@H](C(C)C)C[C@H]1Cc1nnc(-c2ccncc2)o1	3T3 cytotox inconclusive, HEK cytotox 79µM
FC(F)(F)c1cccc(-c2nccn3c(C4CN(Cc5ccc6cn[nH]c6c5)C4)ncc23)c1	3T3 cytotox 40µM, HEK cytotox 45µM, HEK293 viab inconclusive
CC(=O)OC1C(O)CC2(C)C(CCC(C)C23Cc2c(O)cc(CO)c(C=O)c2O3)C1(C)C (stereo not given)	none (no result: 3T3 cytotox, HEK cytotox, hNpr1 antagonist, SNCA expr inhib, Luciferase inh)
CC(C)CNC(=O)Cc1c[nH]c2ncc(-c3cnn(C)c3)cc12	3T3 cytotox 45µM
O=C(Nc1cn[nH]c1-c1nc2ccc(CN3CCOCC3)cc2[nH]1)NC1CC1	HEK293 viab inconclusive, SNCA expr inhib 24µM (no result: 3T3 cytotox, HEK cytotox, hNpr1 antagonist, Luciferase inh)
CC1(c2ccccc2)N(Cc2ccc(O)cc2)C(=O)OC12CCN(Cc1cccnc1)CC2 (stereo not given)	3T3 cytotox inconclusive
Cc1cc(NC(=O)N2CCCC(Cn3c(C)nc4cccnc43)C2)ccc1Br (stereo not given)	3T3 cytotox inconclusive, HEK cytotox 32µM
O=C(NCc1cccc(C(F)(F)F)c1)C1CCN(Cc2ccccc2-c2ccccc2F)CC1	3T3 cytotox inconclusive, HEK cytotox 25µM (no result: hNpr1 antagonist, HEK293 viab, SNCA expr inhib, Luciferase inh)
COCCN1CCCCCC(O)c2cc(C(=O)N(C)Cc3cccnc3)ccc21 (stereo not given)	3T3 cytotox inconclusive, HEK cytotox inconclusive
O=C(NCCCc1ccccc1)C1CCCCN1Cc1ccc(-c2ccsc2)cc1 (stereo not given)	3T3 cytotox 35µM, HEK cytotox inconclusive (no result: hNpr1 antagonist, Luciferase inh)
O=C(NC[C@H](O)CN1CCc2ccccc2C1)c1cc(NC2COC2)ncn1	HEK293 viab inconclusive (no result: 3T3 cytotox, HEK cytotox, hNpr1 antagonist, Luciferase inh)
O=C(Cc1cccnc1)NC1CCN(c2cnn(CC3CC3)c(=O)c2)CC1	none
COCCOC1CN(C2CCN(C(=O)Nc3ccccc3)CC2)C12CCCCC2 (stereo not given)	none (no result: hNpr1 antagonist, Luciferase inh)
O=C(c1ccc(Oc2ccccc2)cc1)N1CCOCC12CCN(Cc1ccccc1)CC2	3T3 cytotox inconclusive, HEK cytotox inconclusive
COCCN1C(=O)c2cccn2CC1CNC(=O)Cc1ccccc1F (stereo not given)	none
COc1ccc(CC(=O)N2CCC(C(=O)N3CCCC3c3nc4ccncc4[nH]3)CC2)cc1 (stereo not given)	none (no result: hNpr1 antagonist, Luciferase inh)
O=C(c1ccncc1)N1CCC(n2cc(-c3nc(-c4ccccc4)no3)nn2)CC1	3T3 cytotox 32µM, HEK cytotox inconclusive, Luciferase inh inconclusive
CN1C[C@@H]2CCCN3CCC[C@@H]([C@H]23)[C@H]1CCCC(=O)NC1CC1	none
COc1cccc(C(=O)NC2CCN(c3ccnc4ccnn34)CC2)c1	3T3 cytotox inconclusive, HEK cytotox 35.5µM, SNCA expr inhib inconclusive (no result: hNpr1 antagonist, Luciferase inh)
Cc1ccc(-c2cn3c(n2)CO[C@@H](CNCc2ccc(Cl)cc2)C3)cc1	3T3 cytotox 44.7µM, HEK cytotox 56.2µM, hNpr1 antagonist inconclusive, Luciferase inh inconclusive
CN(C)C[C@@H]1CN(C(=O)c2cccc(N3CCCC3=O)c2)C[C@@H]1CO	none
Cc1cc(F)ccc1NC(=O)c1cnc(-c2ccc(F)cc2)nc1-c1ccncc1	HEK293 viab inconclusive
CCCSc1ncc(Cl)c(C(=O)N(Cc2ccccc2)c2ccc(OC)cc2)n1	SNCA expr inhib inconclusive (no result: 3T3 cytotox, HEK cytotox, hNpr1 antagonist, Luciferase inh)
Cc1ccc(C2Cn3cnc(C(=O)N4CCC(C(=O)NCc5ccccc5Cl)CC4)c3CO2)cc1 (stereo not given)	HEK cytotox inconclusive, Luciferase inh 35µM
N[C@H]1CCN2C(=O)c3cc(-c4ccccc4F)ccc3NC(=O)[C@H]12	none
COc1ccc(CCNC(=O)C2CCCN(c3nccc(Nc4ccccc4F)n3)C2)cc1 (stereo not given)	3T3 cytotox inconclusive, HEK cytotox inconclusive, SNCA expr inhib inconclusive (no result: hNpr1 antagonist, Luciferase inh)
COc1ccccc1C(=O)NC[C@@H]1C=C(C)[C@H](Cc2nc3ccccc3[nH]2)C[C@H]1C(C)C	3T3 cytotox 32µM, HEK cytotox inconclusive, hNpr1 antagonist inconclusive, HEK293 viab inconclusive, SNCA expr inhib inconclusive
CC1(c2ccccc2)N(Cc2ccccc2)C(=O)OC12CCN(Cc1cccnc1)CC2 (stereo not given)	3T3 cytotox 100µM, HEK cytotox inconclusive
CCNC(=O)N1CCC2(CC1)CN(c1ccccc1)C2=O	none
Cc1ccc(C(=O)NC(C(=O)N2CCCCC2)C2CCN(C(=O)c3ccc(C)cc3)CC2)cc1 (stereo not given)	HEK cytotox inconclusive, SNCA expr inhib inconclusive
CC1(COc2ccccc2)COc2ccc(C(=O)NCc3ccco3)cc2N1 (stereo not given)	3T3 cytotox inconclusive, HEK cytotox inconclusive
